Results: PubChem BioAssay AID1851 (National Center for Advancing Translational Sciences (NCATS), 2009)
Several values for one entry are separate records, joined by “and”; a condition that tells them apart may be missing. Equal entries are not always repeated. The whole screen tested about 16,000 compounds, of which about 5,100 (32%) were called active. Not shown: some 25% with an inconclusive outcome. This is one part of the list. Values without a mark were called inactive. Calls follow the shape of the dose curve; as a rule, active = well fitted curve in the direction sought with a large enough effect; inconclusive = small, poorly fitted or top-dose-only effect, or effect the other way; inactive = no such curve, though single readings can be large or run the other way.

These compounds were tested against Cytochrome P450 3A4 (Homo sapiens) (UniProt P08684) (assay: Cytochrome panel assay with activity outcomes). Conditions: recombinant CYP, pro-luciferin dealkylation, luminescence, p450-cyp3a4; series mostly up to 57.1 µM; activity, negative = inhibition: at the top concentration.
Chain of Cytochrome P450 3A4 (Homo sapiens) (P08684 whole entry, looked up): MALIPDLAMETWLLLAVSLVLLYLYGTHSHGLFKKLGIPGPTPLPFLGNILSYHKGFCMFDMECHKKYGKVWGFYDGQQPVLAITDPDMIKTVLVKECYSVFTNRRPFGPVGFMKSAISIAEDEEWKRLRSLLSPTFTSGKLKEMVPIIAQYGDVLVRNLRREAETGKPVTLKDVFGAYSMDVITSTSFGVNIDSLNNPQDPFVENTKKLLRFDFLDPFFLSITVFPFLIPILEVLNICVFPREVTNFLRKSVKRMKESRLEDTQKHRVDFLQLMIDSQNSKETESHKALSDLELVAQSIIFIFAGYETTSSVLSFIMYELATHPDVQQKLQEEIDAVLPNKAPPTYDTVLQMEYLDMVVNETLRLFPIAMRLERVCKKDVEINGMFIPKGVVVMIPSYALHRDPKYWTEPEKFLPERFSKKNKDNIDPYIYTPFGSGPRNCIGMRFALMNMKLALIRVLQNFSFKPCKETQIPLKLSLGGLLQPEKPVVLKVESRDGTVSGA
% is scaled to controls: 0 for no effect and ±100 for the full control effect.

`CCC(CC)C(=O)NC1CCSC1=O` (stereo not given) was tested. Which “activity, negative = inhibition” value did it give?
The value was 10.8%.

Which “activity, negative = inhibition” value does the source give for `CC(C)C(=O)CP(=O)(O)O` here?
The value was 2.74% [at 11.4 µM].

Which activity, negative = inhibition does the source give for `O=c1cc(-c2ccc(O)cc2)oc2c([C@H]3O[C@@H](CO)[C@@H](O)[C@@H](O)[C@@H]3O)c(O)cc(O)c12` here?
Its activity, negative = inhibition is -6.72% [at 25.6 µM].

For `C=CCN1C(=O)NC(=O)/C(=C/c2cccn2C)C1=O`, which activity, negative = inhibition is on record?
The activity, negative = inhibition was 8.88% [at 2.29 µM].

Which AC50 does the source give for `NC(=O)COc1c(F)cc(SCCNS(=O)(=O)c2ccccc2)cc1F` here?
Its AC50 is 12.6 µM (active).

With `CC(C)CC(=O)C[C@H](O)C(Cl)(Cl)Cl` as the compound, how does the “activity, negative = inhibition” value read?
The value was 1.61% [at 11.4 µM].

How did the AC50 turn out when `CCOC(C(=O)OCCCN(CC)CC)(c1ccccc1)c1ccccc1` was run?
Its AC50 is 0.708 µM (active).

For `CCCC[N+]12CCC(CC1)C(C(=O)c1cccs1)C2` (stereo not given), which “activity, negative = inhibition” value is on record?
Its value is -11.1%.

`Cc1cc2c(C(F)(F)F)cc(=O)oc2c2c1NCCC2` was tested. Which “activity, negative = inhibition” value did it give?
Its value is -22.3%.

For `CN1CCC2(CC1)CCN(C(=O)Oc1ccccc1)CC2`, which activity, negative = inhibition is on record?
Its activity, negative = inhibition is “inactive”.

Which “activity, negative = inhibition” value does the source give for `CC1=C(O)C(=O)[C@H]2O[C@@H]2C1=O` here?
Its value is -6.84%.

How did the “activity, negative = inhibition” value turn out when `CCOP(=O)(OCC)C(NC(C)=O)C(Cl)(Cl)Cl` (stereo not given) was run?
Its value is -11.2%.

`CN1C(=O)C(=Cc2ccc(N3CCCCCC3)o2)C(=O)N(C)C1=S` was tested. Which AC50 did it give?
The AC50 was 3.98 µM (active).

How did the “activity, negative = inhibition” value turn out when `O=C(c1cc2cc3ccc(Cl)cc3nc2o1)N1CCC2(CC1)OCCO2` was run?
Its value is -25.6%.

`CCN1CCC2(CC1)NC(CO)(CO)CO2` was tested. Which “activity, negative = inhibition” value did it give?
Its value is 4.42%.

How did the “activity, negative = inhibition” value turn out when `COC(=O)C1(C)C=C2C(=C(C)C(=O)C2C)CN1` (stereo not given) was run?
The value was -25%.

How did the AC50 turn out when `O=C(Nc1cccc(F)c1)N1CCCC2(CCN(C(=O)Oc3ccccc3)CC2)C1` was run?
The AC50 was 15.8 µM (active).

`CN(C)c1ccc(NC(=O)CN2C(=O)CN=C(c3ccccc3)c3ccccc32)cc1` was tested. Which AC50 did it give?
The AC50 was 4.47 µM (active).

`CNC(C)Cc1ccccc1Sc1ccc(O)cc1` (stereo not given) was tested. Which activity, negative = inhibition did it give?
The activity, negative = inhibition was -6.72% [at 2.29 µM].

`Cc1cc(Cc2cc(C)c(N)cc2N)c(N)cc1N` was tested. Which activity, negative = inhibition did it give?
The activity, negative = inhibition was -12.7% [at 11.4 µM].

With `CN1CCc2nc3sc(C(=O)NC(C)(C)C)c(N)c3cc2C1` as the compound, how does the activity, negative = inhibition read?
The activity, negative = inhibition was -11.5% [at 2.29 µM].

With `O=C1N[C@@]2(CN3CCC2CC3)C(=O)N1CN(Cc1ccccc1)c1ccccc1` as the compound, how does the activity, negative = inhibition read?
The activity, negative = inhibition was 1.78% [at 11.4 µM].

Which “activity, negative = inhibition” value does the source give for `CCn1cc(C(=O)O)c(=O)c2cc3c(cc21)OCO3` here?
The value was -9.37% [at 25.6 µM].

`C[C@@H](Cc1cccc(C(F)(F)F)c1)NCCCc1ccccc1` was tested. Which AC50 did it give?
Its AC50 is 5.01 µM (active).

Which “activity, negative = inhibition” value does the source give for `C/C=C1\C[C@H](C)[C@@](O)(CO)C(=O)OCC2=CCN3CC[C@@H](OC1=O)[C@@H]23` here?
Its value is 11.6% [at 25.6 µM].

How did the “activity, negative = inhibition” value turn out when `c1cc(CN2CCC3(CCNCC3)CC2)ccn1` was run?
The value was -12.2%.

How did the “activity, negative = inhibition” value turn out when `N[C@H](Cc1c[nH]c2ccccc12)P(=O)(O)O` was run?
Its value is -2.01% [at 11.4 µM].

`C[C@@H]1CC[C@@H]2N(C1)C[C@H]1[C@@](O)([C@H](O)C[C@]3(O)[C@H]4CC[C@H]5[C@]6(O)O[C@]4(C[C@]13O)[C@@]5(C)CC[C@@H]6O)[C@@]2(C)O` was tested. Which “activity, negative = inhibition” value did it give?
Its value is -1.62% [at 11.4 µM].

For `COc1cc(-c2ccc(=O)[nH]n2)ccc1OC(F)F`, which “activity, negative = inhibition” value is on record?
The value was -23.6%.

For `CCCN1CC[C@@H]2c3cc(O)ccc3CC[C@H]21`, which “activity, negative = inhibition” value is on record?
Its value is -8.01%.

How did the “activity, negative = inhibition” value turn out when `CC1=NN(c2ccccc2)C(=O)[C@@H]1N=Nc1ccc([As](=O)(O)O)c(O)c1` was run?
Its value is -5.79% [at 11.4 µM].

`CC[C@H]1C(=O)OC[C@H]1Cc1cncn1C` was tested. Which AC50 did it give?
The AC50 was 10 µM (active) and 3.16 µM (active).

How did the activity, negative = inhibition turn out when `CCC1(CCSC(=N)N)C(=O)NC(=O)NC1=O` was run?
Its activity, negative = inhibition is -21.7% [at 11.4 µM].

For `COCCCn1c(N)c(C(=O)Nc2sc3c(c2C(=O)OC)CCCC3)c2nc3ccccc3nc21`, which AC50 is on record?
Its AC50 is 15.8 µM (active).

With `O=[As](O)(O)c1ccc(N=Nc2ccc(O)cc2)cc1` as the compound, how does the activity, negative = inhibition read?
Its activity, negative = inhibition is -4.07% [at 11.4 µM].

Which “activity, negative = inhibition” value does the source give for `CCCCCCCCCC[Si](C)(C)CCC(=O)N[C@@H](Cc1ccc(C)cc1)c1ccccc1` here?
Its value is -12.4%.

With `c1ccc2nc(N3CCNCC3)ccc2c1` as the compound, how does the “activity, negative = inhibition” value read?
The value was -13.8% [at 25.6 µM].

How did the activity, negative = inhibition turn out when `O=C(O)Cc1ccc([N+](=O)[O-])cc1[N+](=O)[O-]` was run?
Its activity, negative = inhibition is -8.12% [at 11.4 µM].

`Cc1ccc(OP(=O)(Oc2ccc(C)cc2)N2C=Cc3ccccc3[C@H]2C#N)cc1` was tested. Which AC50 did it give?
The AC50 was 2.51 µM (active).

For `CCCn1c(C)c(C(=O)c2cccc3ccccc23)c2ccccc21`, which “activity, negative = inhibition” value is on record?
The value was -13.7%.

`CC[C@H](C)C(=O)O[C@@H]1[C@H](O)[C@@H]2[C@H](CN3C[C@@H](C)CC[C@@H]3[C@@]2(C)O)[C@@H]2C[C@@]34O[C@@]5(O)[C@@H](OC(=O)[C@](C)(O)CC)CC[C@@]3(C)[C@H]5[C@H](OC(C)=O)[C@@H](OC(C)=O)[C@H]4[C@]12O` was tested. Which activity, negative = inhibition did it give?
The activity, negative = inhibition was 2.61% [at 25.6 µM].

With `COC(=O)[C@@H](N)CCCN=C(N)N[N+](=O)[O-]` as the compound, how does the “activity, negative = inhibition” value read?
Its value is -12.7%.

`CC[C@]1([C@H]2O[C@@H]([C@@H]3O[C@](O)(CO)[C@@H](C)C[C@H]3C)C[C@H]2C)CC[C@@H]([C@]2(C)CC[C@@]3(C[C@@H](O)[C@@H](C)[C@@H]([C@H](C)[C@H](OC)[C@H](C)C(=O)O)O3)O2)O1` was tested. Which “activity, negative = inhibition” value did it give?
Its value is -4.62% [at 25.6 µM].

With `c1csc(CN2CCCC3(CCNCC3)C2)n1` as the compound, how does the “activity, negative = inhibition” value read?
Its value is -39.5%.

How did the “activity, negative = inhibition” value turn out when `CNCCc1c[nH]c2ccc(O)cc12` was run?
Its value is -6.65%.
